The values below come from article PMC11006913.

Chain of HOXD13 (Homo sapiens, UniProt P35453 263-343, T313A) (P35453 263-343 T313A): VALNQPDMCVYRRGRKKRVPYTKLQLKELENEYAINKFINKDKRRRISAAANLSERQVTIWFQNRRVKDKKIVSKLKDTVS

In one assay the target is HOXD13 (Homo sapiens, UniProt P35453 263-343, T313R). Nature of the assay: PBM; 200 nM protein, PBS. The following applies: dsDNA, one strand shown.
Chain of HOXD13 (Homo sapiens, UniProt P35453 263-343, T313R) (P35453 263-343 T313R): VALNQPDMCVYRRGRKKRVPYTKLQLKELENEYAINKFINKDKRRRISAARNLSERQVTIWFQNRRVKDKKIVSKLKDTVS
Take CCCTGACC: the binding signal was 9.5 upbm affinity estimate (log intensity, higher = more binding, comparable within an allelic series).

With GTTGTAAA, the binding signal was 10.6 upbm affinity estimate (log intensity, higher = more binding, comparable within an allelic series).

For ACCAGGGG, the binding signal was 9.62 upbm affinity estimate (log intensity, higher = more binding, comparable within an allelic series).

TCACTAAA: the binding signal was 10.1 upbm affinity estimate (log intensity, higher = more binding, comparable within an allelic series).

For CCGGCCCA, the binding signal was 9.49 upbm affinity estimate (log intensity, higher = more binding, comparable within an allelic series).

CATCGGGG: the binding signal is 9.56 upbm affinity estimate (log intensity, higher = more binding, comparable within an allelic series).

For the sequence ATTACGAG, the binding signal was 10.5 upbm affinity estimate (log intensity, higher = more binding, comparable within an allelic series).

Turning to CGCAGCCC, the binding signal is 9.49 upbm affinity estimate (log intensity, higher = more binding, comparable within an allelic series).

Consider CTTGTTAA, for which the binding signal was 10.6 upbm affinity estimate (log intensity, higher = more binding, comparable within an allelic series).

In the case of TCCATAAA, the binding signal was 10.7 upbm affinity estimate (log intensity, higher = more binding, comparable within an allelic series).

Consider CTTTACGA, for which the binding signal was 10.5 upbm affinity estimate (log intensity, higher = more binding, comparable within an allelic series).

For CTACGTAG, the binding signal is 9.84 upbm affinity estimate (log intensity, higher = more binding, comparable within an allelic series).

As to CCCCTCGC, the binding signal was 9.62 upbm affinity estimate (log intensity, higher = more binding, comparable within an allelic series).

For the sequence CGAAGGCG, the binding signal is 9.52 upbm affinity estimate (log intensity, higher = more binding, comparable within an allelic series).

In the case of CCTCATAA, the binding signal is 10.6 upbm affinity estimate (log intensity, higher = more binding, comparable within an allelic series).

Regarding CCTATAAA, the binding signal was 11.1 upbm affinity estimate (log intensity, higher = more binding, comparable within an allelic series).

Regarding CCGCCCGG, the binding signal is 9.44 upbm affinity estimate (log intensity, higher = more binding, comparable within an allelic series).

Regarding CATCGGGC, the binding signal is 9.55 upbm affinity estimate (log intensity, higher = more binding, comparable within an allelic series).

Take ATAACACG: the binding signal is 10.1 upbm affinity estimate (log intensity, higher = more binding, comparable within an allelic series).

Turning to CAGCGGGG, the binding signal was 9.37 upbm affinity estimate (log intensity, higher = more binding, comparable within an allelic series).

With GTTTTATA, the binding signal is 10.8 upbm affinity estimate (log intensity, higher = more binding, comparable within an allelic series).

With GCAAGACC, the binding signal is 9.62 upbm affinity estimate (log intensity, higher = more binding, comparable within an allelic series).

Turning to CGCACAGC, the binding signal was 9.44 upbm affinity estimate (log intensity, higher = more binding, comparable within an allelic series).

GGGTTGAA: the binding signal is 9.64 upbm affinity estimate (log intensity, higher = more binding, comparable within an allelic series).

GCCGGTGA: the binding signal was 9.57 upbm affinity estimate (log intensity, higher = more binding, comparable within an allelic series).

For the sequence CCCGCCCC, the binding signal is 9.6 upbm affinity estimate (log intensity, higher = more binding, comparable within an allelic series).

Consider CTTATTGC, for which the binding signal is 10.1 upbm affinity estimate (log intensity, higher = more binding, comparable within an allelic series).

For TCGGCCCA, the binding signal is 9.58 upbm affinity estimate (log intensity, higher = more binding, comparable within an allelic series).

GAGGGGCC: the binding signal is 9.41 upbm affinity estimate (log intensity, higher = more binding, comparable within an allelic series).

As for CATGTATA, the binding signal is 10.3 upbm affinity estimate (log intensity, higher = more binding, comparable within an allelic series).

Regarding CCTATTAA, the binding signal is 11 upbm affinity estimate (log intensity, higher = more binding, comparable within an allelic series).

In the case of CGCCCGCG, the binding signal is 9.5 upbm affinity estimate (log intensity, higher = more binding, comparable within an allelic series).

GTTTAATA: the binding signal was 10.8 upbm affinity estimate (log intensity, higher = more binding, comparable within an allelic series).

As for AGTTTATA, the binding signal was 10.7 upbm affinity estimate (log intensity, higher = more binding, comparable within an allelic series).

For GAGCCCAC, the binding signal is 9.49 upbm affinity estimate (log intensity, higher = more binding, comparable within an allelic series).

Take GATACGAC: the binding signal is 9.91 upbm affinity estimate (log intensity, higher = more binding, comparable within an allelic series).

Regarding ATTTACAA, the binding signal is 10.7 upbm affinity estimate (log intensity, higher = more binding, comparable within an allelic series).

Regarding CCAGTAAA, the binding signal was 10.4 upbm affinity estimate (log intensity, higher = more binding, comparable within an allelic series).

For CCGGCCGC, the binding signal was 9.39 upbm affinity estimate (log intensity, higher = more binding, comparable within an allelic series).

As to GGGAGAAC, the binding signal is 9.51 upbm affinity estimate (log intensity, higher = more binding, comparable within an allelic series).

In the next assay the target is HOXD13 (Homo sapiens, UniProt P35453 263-343). Kind of assay: PBM; 200 nM protein, PBS. The following applies: dsDNA, one strand shown.
Chain of HOXD13 (Homo sapiens, UniProt P35453 263-343) (P35453 263-343): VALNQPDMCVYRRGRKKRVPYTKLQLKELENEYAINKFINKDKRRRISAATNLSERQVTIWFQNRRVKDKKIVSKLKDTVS
Take CCCTGACC: the binding signal was 9.5 upbm affinity estimate (log intensity, higher = more binding, comparable within an allelic series).

Turning to GTTGTAAA, the binding signal is 11.8 upbm affinity estimate (log intensity, higher = more binding, comparable within an allelic series).

With ACCAGGGG, the binding signal was 9.61 upbm affinity estimate (log intensity, higher = more binding, comparable within an allelic series).

Turning to TCACTAAA, the binding signal is 10.6 upbm affinity estimate (log intensity, higher = more binding, comparable within an allelic series).

Turning to CCGGCCCA, the binding signal was 9.55 upbm affinity estimate (log intensity, higher = more binding, comparable within an allelic series).

As to CATCGGGG, the binding signal was 9.66 upbm affinity estimate (log intensity, higher = more binding, comparable within an allelic series).

Consider ATTACGAG, for which the binding signal is 11.7 upbm affinity estimate (log intensity, higher = more binding, comparable within an allelic series).

On to CGCAGCCC, for which the binding signal was 9.55 upbm affinity estimate (log intensity, higher = more binding, comparable within an allelic series).

Regarding CTTGTTAA, the binding signal was 11.8 upbm affinity estimate (log intensity, higher = more binding, comparable within an allelic series).

Take TCCATAAA: the binding signal is 11.9 upbm affinity estimate (log intensity, higher = more binding, comparable within an allelic series).

As for CTTTACGA, the binding signal was 11.8 upbm affinity estimate (log intensity, higher = more binding, comparable within an allelic series).

Consider CTACGTAG, for which the binding signal is 9.97 upbm affinity estimate (log intensity, higher = more binding, comparable within an allelic series).

On to CCCCTCGC, for which the binding signal is 9.63 upbm affinity estimate (log intensity, higher = more binding, comparable within an allelic series).

Take CGAAGGCG: the binding signal was 9.45 upbm affinity estimate (log intensity, higher = more binding, comparable within an allelic series).

Turning to CCTCATAA, the binding signal was 11.8 upbm affinity estimate (log intensity, higher = more binding, comparable within an allelic series).

Regarding CCTATAAA, the binding signal is 12.3 upbm affinity estimate (log intensity, higher = more binding, comparable within an allelic series).

Regarding CCGCCCGG, the binding signal is 9.37 upbm affinity estimate (log intensity, higher = more binding, comparable within an allelic series).

For CATCGGGC, the binding signal was 9.52 upbm affinity estimate (log intensity, higher = more binding, comparable within an allelic series).

For the sequence ATAACACG, the binding signal was 10.7 upbm affinity estimate (log intensity, higher = more binding, comparable within an allelic series).

Take CAGCGGGG: the binding signal was 9.58 upbm affinity estimate (log intensity, higher = more binding, comparable within an allelic series).

With GTTTTATA, the binding signal is 11.8 upbm affinity estimate (log intensity, higher = more binding, comparable within an allelic series).

Regarding GCAAGACC, the binding signal is 9.57 upbm affinity estimate (log intensity, higher = more binding, comparable within an allelic series).

With CGCACAGC, the binding signal was 9.48 upbm affinity estimate (log intensity, higher = more binding, comparable within an allelic series).

With GGGTTGAA, the binding signal is 9.57 upbm affinity estimate (log intensity, higher = more binding, comparable within an allelic series).

Take GCCGGTGA: the binding signal is 9.7 upbm affinity estimate (log intensity, higher = more binding, comparable within an allelic series).

Turning to CCCGCCCC, the binding signal was 9.54 upbm affinity estimate (log intensity, higher = more binding, comparable within an allelic series).

As to CTTATTGC, the binding signal is 10.7 upbm affinity estimate (log intensity, higher = more binding, comparable within an allelic series).

Consider TCGGCCCA, for which the binding signal is 9.62 upbm affinity estimate (log intensity, higher = more binding, comparable within an allelic series).

For the sequence GAGGGGCC, the binding signal is 9.46 upbm affinity estimate (log intensity, higher = more binding, comparable within an allelic series).

As to CATGTATA, the binding signal is 10.8 upbm affinity estimate (log intensity, higher = more binding, comparable within an allelic series).

Take CCTATTAA: the binding signal was 12.1 upbm affinity estimate (log intensity, higher = more binding, comparable within an allelic series).

In the case of CGCCCGCG, the binding signal is 9.42 upbm affinity estimate (log intensity, higher = more binding, comparable within an allelic series).

For GTTTAATA, the binding signal is 11.8 upbm affinity estimate (log intensity, higher = more binding, comparable within an allelic series).

In the case of AGTTTATA, the binding signal was 11.9 upbm affinity estimate (log intensity, higher = more binding, comparable within an allelic series).

Turning to GAGCCCAC, the binding signal was 9.6 upbm affinity estimate (log intensity, higher = more binding, comparable within an allelic series).

For GATACGAC, the binding signal is 10.3 upbm affinity estimate (log intensity, higher = more binding, comparable within an allelic series).

In the case of ATTTACAA, the binding signal was 11.8 upbm affinity estimate (log intensity, higher = more binding, comparable within an allelic series).

For CCAGTAAA, the binding signal is 11.5 upbm affinity estimate (log intensity, higher = more binding, comparable within an allelic series).

As to CCGGCCGC, the binding signal was 9.4 upbm affinity estimate (log intensity, higher = more binding, comparable within an allelic series).

For GGGAGAAC, the binding signal was 9.63 upbm affinity estimate (log intensity, higher = more binding, comparable within an allelic series).

Another assay concerns the target HOXD13 (Homo sapiens, UniProt P35453 263-343, T313A). Nature of the assay: PBM; 200 nM protein, PBS. The following applies: dsDNA, one strand shown.
For the sequence CCCTGACC, the binding signal is 9.64 upbm affinity estimate (log intensity, higher = more binding, comparable within an allelic series).

On to GTTGTAAA, for which the binding signal was 11.7 upbm affinity estimate (log intensity, higher = more binding, comparable within an allelic series).

Take ACCAGGGG: the binding signal was 9.9 upbm affinity estimate (log intensity, higher = more binding, comparable within an allelic series).

CCGGCCCA: the binding signal is 9.54 upbm affinity estimate (log intensity, higher = more binding, comparable within an allelic series).

Regarding CATCGGGG, the binding signal was 9.72 upbm affinity estimate (log intensity, higher = more binding, comparable within an allelic series).

For the sequence ATTACGAG, the binding signal was 11.4 upbm affinity estimate (log intensity, higher = more binding, comparable within an allelic series).

Regarding CGCAGCCC, the binding signal was 9.57 upbm affinity estimate (log intensity, higher = more binding, comparable within an allelic series).

As to CTTGTTAA, the binding signal is 11.7 upbm affinity estimate (log intensity, higher = more binding, comparable within an allelic series).

For TCCATAAA, the binding signal is 11.7 upbm affinity estimate (log intensity, higher = more binding, comparable within an allelic series).

With CTTTACGA, the binding signal was 11.5 upbm affinity estimate (log intensity, higher = more binding, comparable within an allelic series).

For the sequence CTACGTAG, the binding signal was 9.71 upbm affinity estimate (log intensity, higher = more binding, comparable within an allelic series).

As to CCCCTCGC, the binding signal was 9.67 upbm affinity estimate (log intensity, higher = more binding, comparable within an allelic series).

As for CGAAGGCG, the binding signal is 9.53 upbm affinity estimate (log intensity, higher = more binding, comparable within an allelic series).

As to CCTCATAA, the binding signal was 11.6 upbm affinity estimate (log intensity, higher = more binding, comparable within an allelic series).

On to CCTATAAA, for which the binding signal was 12.1 upbm affinity estimate (log intensity, higher = more binding, comparable within an allelic series).

As for CCGCCCGG, the binding signal is 9.62 upbm affinity estimate (log intensity, higher = more binding, comparable within an allelic series).

In the case of CATCGGGC, the binding signal is 9.62 upbm affinity estimate (log intensity, higher = more binding, comparable within an allelic series).

Turning to CAGCGGGG, the binding signal is 9.58 upbm affinity estimate (log intensity, higher = more binding, comparable within an allelic series).

On to GTTTTATA, for which the binding signal is 11.6 upbm affinity estimate (log intensity, higher = more binding, comparable within an allelic series).

Turning to GCAAGACC, the binding signal was 9.69 upbm affinity estimate (log intensity, higher = more binding, comparable within an allelic series).

With CGCACAGC, the binding signal was 9.53 upbm affinity estimate (log intensity, higher = more binding, comparable within an allelic series).

Turning to GGGTTGAA, the binding signal was 9.62 upbm affinity estimate (log intensity, higher = more binding, comparable within an allelic series).

Regarding GCCGGTGA, the binding signal was 9.88 upbm affinity estimate (log intensity, higher = more binding, comparable within an allelic series).

CCCGCCCC: the binding signal is 9.7 upbm affinity estimate (log intensity, higher = more binding, comparable within an allelic series).

As to TCGGCCCA, the binding signal was 9.55 upbm affinity estimate (log intensity, higher = more binding, comparable within an allelic series).

As for GAGGGGCC, the binding signal is 9.41 upbm affinity estimate (log intensity, higher = more binding, comparable within an allelic series).

Consider CATGTATA, for which the binding signal was 11 upbm affinity estimate (log intensity, higher = more binding, comparable within an allelic series).

With CCTATTAA, the binding signal is 11.9 upbm affinity estimate (log intensity, higher = more binding, comparable within an allelic series).

As to CGCCCGCG, the binding signal was 9.59 upbm affinity estimate (log intensity, higher = more binding, comparable within an allelic series).

Consider GTTTAATA, for which the binding signal is 11.6 upbm affinity estimate (log intensity, higher = more binding, comparable within an allelic series).

Turning to AGTTTATA, the binding signal is 11.6 upbm affinity estimate (log intensity, higher = more binding, comparable within an allelic series).

GAGCCCAC: the binding signal was 9.72 upbm affinity estimate (log intensity, higher = more binding, comparable within an allelic series).

In the case of ATTTACAA, the binding signal is 11.6 upbm affinity estimate (log intensity, higher = more binding, comparable within an allelic series).

Regarding CCAGTAAA, the binding signal was 11.2 upbm affinity estimate (log intensity, higher = more binding, comparable within an allelic series).

As for CCGGCCGC, the binding signal was 9.32 upbm affinity estimate (log intensity, higher = more binding, comparable within an allelic series).

Consider GGGAGAAC, for which the binding signal was 9.68 upbm affinity estimate (log intensity, higher = more binding, comparable within an allelic series).
